PNC inhibitor: blocks assembly of the perinucleolar compartment; PC3M PTB-GFP, PNC prevalence imaging, 16 h; hits give low values; activity change (PNC), negative = inhibition, % at 10 µM; 140,000 compounds, 3.1% hits;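 active means readout at or below -70, meaning at least 70% loss of cells showing the perinucleolar compartment, a nuclear body marking cancer cells; inconclusive means readout between -30 and a set limit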
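PC3M cells stably expressing PTB-GFP, 750–1000 cells/well, treated 16 h at 37 °C with compound (23 nl of library stock), in duplicate. After paraformaldehyde fixation and Hoechst stain, imaged at 20x; PNC prevalence scored by image analysis.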
IMPase Li cell: cell-permeable IMPase inhibitors with lithium potentiation; CHO-M1 cells, IP1 TR-FRET (IP-One), carbachol + lithium; 210,000 compounds, 0.35% hits; Potency, µM (highest dose often 59.4 µM), actives largely listed as inhibitors;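 further: IP1 builds up when IMPase is blocked and the TR-FRET signal falls; nearly all actives have a fitted effect of over 50% in size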
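Concentration–response in CHO-M1 cells, lithium-potentiated; 30 min at 37C. IP1 detected by competitive TR-FRET after 10 min lysis at RT. Hill-fitted AC50.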
IMPase cell inh: membrane-permeable compound that blocks inositol monophosphatase | CHO-M1 cells, IP1 accumulation, HTRF TR-FRET ratio | inhibition (IP1 accumulation), % at 46.1 µM | 120,000 tested, under 10 active; active means well fitted curve in the direction sought with a large enough effect in the signal ratio, not every such curve was filed as active; inconclusive means small, poorly fitted or top-dose-only effect, or a change in a side signal; inactive means no such curve, though single readings can be large or run the other way; the % refers to the signal ratio;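 further: cells stimulated with carbachol in lithium chloride buffer; higher means more IMPase inhibition seen as more IP1 and lower FRET ratio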
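Seeded CHO-M1 cells were dosed with compound at up to 46 uM, stimulated with carbachol for 30 min, then lysed in IP-One detection reagents. Higher IP1 lowers the TR-FRET signal.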
ALOX12 inhib: blocks human 12-lipoxygenase activity; Potency, µM (top dose mostly 57.1 µM), most hits filed as inhibitors; purified 12-hLO, xylenol orange hydroperoxide absorbance; 150,000 compounds, 0.12% hits; P18054; AID 1452; further: nearly all actives have a fitted effect of over 55% in size
Target sequence (P18054 whole entry, looked up): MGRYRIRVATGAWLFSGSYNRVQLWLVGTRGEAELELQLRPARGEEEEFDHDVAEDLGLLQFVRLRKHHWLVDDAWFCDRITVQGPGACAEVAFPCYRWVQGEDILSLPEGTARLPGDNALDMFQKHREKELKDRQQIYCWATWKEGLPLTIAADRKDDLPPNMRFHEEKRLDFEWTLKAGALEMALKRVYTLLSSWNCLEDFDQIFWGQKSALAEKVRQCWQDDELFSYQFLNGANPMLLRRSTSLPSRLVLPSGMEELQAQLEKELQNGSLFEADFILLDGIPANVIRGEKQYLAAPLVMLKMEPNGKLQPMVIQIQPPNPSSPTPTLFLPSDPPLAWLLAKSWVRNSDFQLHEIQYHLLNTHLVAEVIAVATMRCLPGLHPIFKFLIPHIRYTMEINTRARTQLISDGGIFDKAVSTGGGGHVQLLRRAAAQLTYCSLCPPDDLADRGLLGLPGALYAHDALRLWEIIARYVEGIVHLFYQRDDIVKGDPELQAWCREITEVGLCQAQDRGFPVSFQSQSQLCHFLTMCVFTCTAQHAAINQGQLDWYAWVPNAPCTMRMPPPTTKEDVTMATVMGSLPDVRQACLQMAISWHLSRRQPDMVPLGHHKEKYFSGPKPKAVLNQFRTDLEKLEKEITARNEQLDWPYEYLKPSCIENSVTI
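150 nM 12hLO, 25 mM Hepes pH 7.0 + 0.01% Triton X-100; cpd preinc 15 min RT; 40 uM arachidonic acid, 30 min RT; Fe-XO 30 min; A573/A405 ratio as read-out.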
15-hLO-2 inh: blocks human 15-lipoxygenase 2 activity | O15296 | purified 15hLO-2, xylenol orange hydroperoxide absorbance | Potency, µM (doses to about 57.1 µM), actives largely listed as inhibitors | 110,000 compounds, 0.56% hits; further: nearly all actives have a fitted effect of over 60% in size
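Purified human 15hLO-2 (50 nM final) preincubated with compounds 15 min at room temperature in 25 mM Hepes pH 7.5, 0.01% Triton X-100, then 45 uM arachidonic acid added for 90 min; hydroperoxide detected via ferrous/xylenol orange, 573/405 nm absorbance ratio.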
Large screens that a line does not name were inactive. The full list was thinned out, with hits kept by preference. Unless noted, the call rests on the fitted dose curve; in most records, active means well fitted curve in the direction sought with a large enough effect; inconclusive means small, poorly fitted or top-dose-only effect, or another doubt; inactive means no such curve, though single readings can be large; an effect the other way counts as inactive or inconclusive.

Cc1nc2ccc(S(=O)(=O)NCC(=O)N3CCc4ccccc4C3)cc2s1	PNC inhibitor -97
CC1CC(=O)C2=C(C1)Nc1ccccc1SC2c1ccc(F)cc1 (stereo not given)	PNC inhibitor -85 (no result: IMPase cell inh, 15-hLO-2 inh)
COc1ccc2[nH]cc(CCNc3ccnc(-c4ccc(N(C)C)cc4)n3)c2c1	none (no result: PNC inhibitor, IMPase cell inh, ALOX12 inhib)
O=C(CCc1ccccc1)NNC(=S)NC(=O)c1ccccc1	none
C=CCN1C(=O)/C(=C2/Sc3ccc(OC)cc3N2C)SC1=NCc1ccccc1	IMPase Li cell 2µM (no result: PNC inhibitor, IMPase cell inh, ALOX12 inhib, 15-hLO-2 inh)
COc1cc2cc(C(=O)O)[nH]c2c(OC)c1OC	PNC inhibitor -97
Nc1nonc1-c1nc2ccccc2n1CC(=O)Nc1cccc(Cl)c1Cl	none (no result: PNC inhibitor, IMPase Li cell, ALOX12 inhib, 15-hLO-2 inh)
COc1ccc2cc3cc(C(=O)Nc4cc(OC)c(OC)c(OC)c4)oc3nc2c1	PNC inhibitor -105
COc1cc(/C=C\C(=O)N2CCC=CC2=O)cc(OC)c1OC	none (no result: PNC inhibitor)
CCC(=O)Nc1ccc(S(=O)(=O)Nc2ccc(Cl)nn2)cc1	PNC inhibitor -80 (no result: IMPase cell inh, 15-hLO-2 inh)
CC(C)(C)C(=O)Cn1c(=N)n(Cc2ccccc2)c2ccccc21	PNC inhibitor -119 (no result: 15-hLO-2 inh)
COc1cccc(C(=O)Nc2ccc(NC(=O)C(C)(C)C)cn2)c1	PNC inhibitor -84
N#CCCn1c(=O)c(-c2ccc(Cl)cc2)nc2cnc(Oc3ccccc3)nc21	IMPase Li cell inconclusive (no result: PNC inhibitor, IMPase cell inh, ALOX12 inhib)
CCCC[C@H](CC)CN1CN(C[C@@H](CC)CCCC)CC(C)(N)C1	none (no result: PNC inhibitor)
Cc1ccc(CN2CCN(/N=C/c3cccs3)CC2)cc1	PNC inhibitor -99 (no result: IMPase cell inh, 15-hLO-2 inh)
COc1ccc(-n2c(=S)[nH]c3cc(C(=O)NCc4ccco4)ccc3c2=O)cc1OC	none
Cn1cc(SCC(=O)Nc2nc3ccccc3s2)c2ccccc21	PNC inhibitor -89
C/C(=N\NC(=O)c1ccc(NS(=O)(=O)c2cccs2)cc1)c1ccc(Cl)cc1	PNC inhibitor -89 (no result: IMPase cell inh, 15-hLO-2 inh)
C=CCOc1c2ccc(C(=O)NCc3ccc(OC)cc3)cc2nn1C	PNC inhibitor -109, IMPase Li cell inconclusive
COc1ccccc1OCc1ccc(C(=O)NC(C)(C)C)o1	none
CCc1nc2nc(C)cc(Nc3ccc(OC)cc3OC)n2n1	none (no result: PNC inhibitor, IMPase Li cell, ALOX12 inhib, 15-hLO-2 inh)
COc1cc(-c2nc3n(n2)C(c2ccc(F)cc2)C(C(N)=O)=C(C)N3)cc(OC)c1OC (stereo not given)	none (no result: PNC inhibitor, IMPase Li cell, ALOX12 inhib, 15-hLO-2 inh)
COc1ccc(-c2nnc(SCc3ccccc3)n2N)cc1	PNC inhibitor -107.9
Cc1cc(C)c2nc3c(c([C@H](O)C4CCCCN4)c2c1)CC/C3=C/c1ccc(Cl)cc1 (stereo not given in full)	none (no result: PNC inhibitor, IMPase cell inh, ALOX12 inhib, 15-hLO-2 inh)
N#Cc1ccccc1OCC(O)CNCCNC(=O)Nc1ccccc1 (stereo not given)	none (no result: PNC inhibitor, IMPase cell inh, ALOX12 inhib, 15-hLO-2 inh)
CCOc1ccc(S(=O)(=O)Nc2cc(S(=O)(=O)N(CC)CC)ccc2N2CCCC2)cc1	PNC inhibitor -121 (no result: IMPase cell inh, 15-hLO-2 inh)
C[C@@]12CCC[C@H]1C1CC[C@H]3C[C@H](O)CC[C@]3(C)C1CC2 (stereo not given in full)	none (no result: PNC inhibitor, IMPase cell inh, ALOX12 inhib, 15-hLO-2 inh)
COc1ccccc1OCc1ccc(C(=O)NCc2ccco2)o1	PNC inhibitor -86, IMPase cell inh inconclusive
COc1ccc(NC(=O)CSc2nc(-c3ccc(OC)cc3)cc(=O)[nH]2)cc1	none (no result: PNC inhibitor, IMPase Li cell, ALOX12 inhib, 15-hLO-2 inh)
CN(Cc1ccccc1)C(=S)NC(=O)C1CCCCC1	none (no result: IMPase Li cell, 15-hLO-2 inh)
COCCN(CCOC)S(=O)(=O)c1ccc(C(=O)Nc2sc3c(c2C(N)=O)CCCCC3)cc1	PNC inhibitor -119 (no result: 15-hLO-2 inh)
CC1CCN(C(=O)CSc2nnc(-c3ccc(S(=O)(=O)N4CCOCC4)cc3)n2C)CC1	PNC inhibitor -100.0 (no result: 15-hLO-2 inh)
COc1ccc(NS(=O)(=O)c2cccc(C(=O)N/N=C(\C)c3ccc(-n4ccnc4)cc3)c2)cc1	none
CC1CC(C)CN(CC(O)COCCOc2ccc(Br)cc2)C1 (stereo not given)	PNC inhibitor -102 (no result: IMPase cell inh, 15-hLO-2 inh)
Cc1c(C)c2cc(Cl)c(OCc3nn[nH]n3)cc2oc1=O	PNC inhibitor -121.8 (no result: IMPase Li cell)
Cc1c(C(=O)Nc2ccc(Cl)cc2)c2ccccn2c1CCc1ccncc1	PNC inhibitor -85 (no result: 15-hLO-2 inh)
O=C(CNC(=O)c1ccccc1F)N/N=C/c1cn[nH]c1-c1ccccc1	IMPase cell inh inconclusive (no result: 15-hLO-2 inh)
COc1ccc(N(C)C2=NS(=O)(=O)c3ccccc32)cc1	PNC inhibitor -101
COc1ccc2c(c1)C(=O)[C@@H](OC(=O)Nc1ccc(C)c(Br)c1)[C@H](c1ccc(OC)c(Br)c1)O2	none (no result: PNC inhibitor, IMPase cell inh, ALOX12 inhib, 15-hLO-2 inh)
O=[N+]([O-])c1ccc(Cl)c(-c2ccc(/C=N/c3c(-c4ccco4)nc4ccccn34)o2)c1	none
O=c1[nH]ncc2c3ccccc3n(Cc3ccccc3)c12	none
CN(Cc1ccccc1)C(=O)[C@H](Cc1ccc2ccccc2c1)NC(=O)[C@@H]1CCCN1C(=O)Nc1ccccc1[N+](=O)[O-]	none (no result: PNC inhibitor, IMPase cell inh)
O=C(COc1ccc(Cl)cc1)NCc1nnc(SCC(=O)NC2CCCCC2)o1	PNC inhibitor inconclusive, IMPase Li cell 11µM

Source: PubChem BioAssay (National Center for Advancing Translational Sciences (NCATS))
